Assay in all cases: NCI-60 one-dose screen, 48 h (100 = growth as untreated, 0 = no growth, -100 = all killed)
Settings in all cases: 10 µM unless noted

Experiment [1] concerns NCI-H23 lung.
The test system of experiment [2] is NCI-H226 lung.
For experiment [3], the system named is NCI-H322M lung.
The subject of experiment [4] is HOP-62 NSCLC.
In experiment [5] the test system is NCI-H460 lung.
In experiment [6] the test system is HOP-92 NSCLC.
The subject of experiment [7] is NCI-H522 lung.
In experiment [8] the test system is A549/ATCC NSCLC.
Experiment [9] relates to 786-0 renal.
For experiment [10], the system named is COLO 205 colon.
For experiment [11], the system named is DU-145 prostate.
Experiment [12] deals with K-562 leukemia.
Experiment [13] deals with MALME-3M melanoma.
Experiment [14] deals with MDA-MB-231 breast.
In experiment [15] the test system is RXF 393 renal.
Experiment [16] has as its system SF-268 CNS.
Experiment [17] relates to SF-295 CNS.
Experiment [18] deals with SF-539 CNS.
The subject of experiment [19] is UACC-257 melanoma.
Experiment [20] deals with M14 melanoma.

From PubChem BioAssay (NCI) come the findings set out here.

The structures appear in SMILES notation. Compounds without any hit were thinned out: in the full panel of roughly 83,000, 20% have a hit.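 Plates (96-well) were seeded with cells, treated with compound at one concentration, and incubated for 48 hours before percent growth was determined.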 Values without a mark were called inactive. The source made the active and inactive calls. How the source made its calls: active means growth percent below 10; inactive means the rest.

Take `C[C@H]1[C@H]2[C@H]3CC[C@@H]4[C@@]5(C)CC[C@H](O)C(C)(C)[C@@H]5CC[C@@]4(C)[C@]3(C)CC[C@]23CO[C@]1(C)[C@@H](C(=O)/C=C\c1cccnc1)C3`: the growth in experiment [1] was 59.5%; in [2], 76.6%; in experiment [3] it was 88.4%; in [4] it was 81.7%; in experiment [5], 40.7%; in [6], 79.1%. The growth was 38% in experiment [7]; 57.8% in [8]; 63.6% in experiment [9]; 56.3% in experiment [10]; 73.9% in experiment [11]; 18% in experiment [12]. Further, the growth in experiment [13] is 54.4%; in [14], 82.1%; in experiment [15], 75.2%; in [16] it was 81.9%; in [17], 79.9%; in experiment [18] it was 77.8%. For the same compound, the growth in [19] was 49.3%; in experiment [20], 60.8%.

On to `O=C(CCOCCNC(=O)COc1ccc2c(c1)OCC(c1ccc(F)cc1)C2=O)NCCCC(O)(P(=O)(O)O)P(=O)(O)O` (stereo not given), for which the growth in experiment [1] was 98%; in experiment [2], 106%; in experiment [3] it was 102%; in experiment [4], 105%; in experiment [5], 108%; in experiment [6] it was 120%. The growth was 94.9% in experiment [7]; 103% in experiment [8]; 103% in experiment [9]; 112% in experiment [10]; 108% in experiment [11]; 105% in [12]. Besides, the growth in experiment [13] is 113%; in [14], 107%; in experiment [15], 121%; in experiment [16], 98.6%; in [17], 102%; in [18], 101%. In addition, the growth in experiment [19] was 112%; in experiment [20], 109%.

Regarding `CCCCn1c(=O)c(-c2cc(-c3ccc(Cl)cc3)nc(-c3ccc(Cl)cc3)c2)cc2ccc(Cl)cc21`, the growth in [1] is 97.8%; in experiment [2], 98.5%; in experiment [3], 98.4%; in experiment [4] it was 97.5%; in experiment [5], 106%; in experiment [6], 88.3%. The growth in experiment [7] is 98.4%; in experiment [8] it was 105%; in experiment [9], 103%; in experiment [10], 105%; in [11] it was 108%; in experiment [12], 97.8%. The growth in experiment [13] was 98.5%; in experiment [14], 96.5%; in experiment [15] it was 103%; in [16] it was 94.2%; in experiment [17] it was 100%; in [18], 96.1%. For the same compound, the growth in [19] was 101%; in [20], 107%.

As for `CC1(C)C2CC1C1(/C=N/NC(N)=S)C(C2)C(C#N)(C#N)C1(C#N)C#N` (stereo not given), the growth in [1] is 89.4%; in experiment [2] it was 109%; in experiment [3], 98%; in [4] it was 108%; in experiment [5], 98.9%; in experiment [6], 55.5%. Moreover, the growth in experiment [7] was -60.7% (active); in [8], 96.4%; in [9], 81.7%; in experiment [10], 65.4%; in experiment [11], 82.6%; in experiment [12] it was 13.6%. Further, the growth in experiment [13] was 67%; in experiment [14] it was 57.3%; in experiment [15], 71.7%; in [16], 97.4%; in experiment [17], 111%; in experiment [18], 101%. The growth is 79.9% in experiment [19] and 87.6% in experiment [20].

With `C/C=C(\C)C(=O)N[C@H]1[C@@H](OC(C)=O)C[C@]2(C)C3CC[C@@]4(C)C(CC[C@@H]4C(C)N(C)C)C3CCC2[C@H]1O` (stereo not given in full), the growth in experiment [1] was 74.4%; in experiment [2] it was 101%; in experiment [3], 67.7%; in experiment [4], 91.9%; in experiment [5], 59%; in experiment [6], 71%. Besides, the growth was 99.4% in experiment [7]; 78.5% in [8]; 66.1% in [9]; 75.8% in experiment [10]; 87.4% in experiment [11]; 50.2% in experiment [12]. Besides, the growth in experiment [13] is 7.93% (active); in experiment [14], 78%; in experiment [15], 83.2%; in experiment [16], 42.7%; in experiment [17] it was 78.2%; in experiment [18] it was 37%. The growth in experiment [19] was 3.29% (active); in experiment [20], -32.7% (active).

As to `O=c1c2cc(F)ccc2sc2c(NCCN3CCOCC3)nc3ccccc3c12`, the growth is 85.1% in experiment [1]; 91.3% in experiment [2]; 77.8% in [3]; 80.9% in experiment [4]; 31.8% in experiment [5]; 44.6% in [6]. Moreover, the growth in [7] was 65.6%; in experiment [8], 69.3%; in [9], 59.2%; in [10], 53.2%; in [11], 68.4%; in experiment [12] it was 0.338% (active). Besides, the growth is 92% in [13]; 25.9% in [14]; 72.9% in experiment [15]; 68.7% in [16]; 89.4% in experiment [17]; 74.7% in experiment [18]. The growth in experiment [19] is 98.2%; in [20], 46.5%.

Regarding `O=C(CSc1nc2ccccc2[nH]1)Nc1cccc(Cl)c1`, the growth in [1] was 98.4%; in [2], 101%; in experiment [3] it was 96.3%; in experiment [4] it was 94.9%; in experiment [5], 103%; in [6], 90.6%. The growth in experiment [7] was 89%; in experiment [8], 111%; in experiment [9], 101%; in [10] it was 108%; in experiment [11] it was 101%; in [12], 100%. In addition, the growth in experiment [13] is 97.2%; in [14], 76.5%; in experiment [15], 114%; in experiment [16], 97.1%; in [17], 104%; in experiment [18], 103%. The growth in experiment [19] is 117%; in [20], 105%.
